For five compounds, outcome and AC50 results are on record in PubChem BioAssay (EPA / NIEHS).

Common to all, as to conditions: mRNA level, 48 h; actives raise or lower the signal
Read-out in experiment [1]: JUN Transcription Factor, JUN (gene 3725)
Description: LTEA_HepaRG_JUN: Life Technologies and Expression Analysis (LTEA) Assay for JUN Transcription Factor using HepaRG (AID 2283513). Put shortly:
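mRNA measured by TaqMan qRT-PCR after 48 h chemical exposure of HepaRG cultures; normalization to three housekeeping genes. Duplicate eight-point half-log curves from 100 uM in 0.5% DMSO; gain or loss fitted against DMSO baseline.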

Read-out in experiment [2]: Lipase C (LIPC), LIPC (gene 3990)
The experiment is described as follows: LTEA_HepaRG_LIPC: Life Technologies and Expression Analysis (LTEA) Assay for Lipase C (LIPC) using HepaRG (AID 2283514). An outline of the steps: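 In this multiplexed gene-expression screen, human HepaRG cultures received test chemicals for 48 h across eight concentrations with 100 uM highest, in duplicate. Values reflect LIPC mRNA induction or suppression versus DMSO vehicle, from normalized qRT-PCR.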

Read-out in experiment [3]: MicroRNA 122 (MIR122), gene 406906
The experiment is described as follows: LTEA_HepaRG_MIR122: Life Technologies and Expression Analysis (LTEA) Assay for MicroRNA 122 (MIR122) using HepaRG (AID 2283516). Further: the transcript read is the microRNA miR-122. An outline of the steps:
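Expression measured by microfluidic qRT-PCR with three housekeeping genes for normalisation, after 48 h treatment of HepaRG cultures. Eight concentrations (top 100 uM, half-log steps, 0.5% DMSO vehicle) in duplicate; gain or loss fitted relative to vehicle.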

Read-out in another experiment: MYC, MYC (gene 4609)
The experiment is described as follows: LTEA_HepaRG_MYC: Life Technologies and Expression Analysis (LTEA) Assay for MYC using HepaRG (AID 2283518). An outline of the steps: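 Cells are thawed, plated and cultured 48 h, then treated for 48 h with test chemicals (eight half-log concentrations from 100 uM, 0.5% DMSO vehicle). RNA is isolated and MYC expression quantified by qRT-PCR against three housekeeping genes.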

Read-out in experiment [4]: matrix metalloproteinase-3 (MMP3), MMP3 (gene 4314)
Description: LTEA_HepaRG_MMP3: Life Technologies and Expression Analysis (LTEA) Assay for matrix metalloproteinase-3 (MMP3) using HepaRG (AID 2283519). An outline of the steps: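 Human liver HepaRG cultures received chemicals (top concentration 100 uM, 0.5% DMSO) for 48 h in duplicate. MMP3 mRNA induction or loss was then assessed via TaqMan qRT-PCR with housekeeping-gene normalisation.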

Read-out in experiment [5]: Paternally Expressed 10 (PEG10), PEG10 (gene 23089)
Description: LTEA_HepaRG_PEG10: Life Technologies and Expression Analysis (LTEA) Assay for Paternally Expressed 10 (PEG10) using HepaRG (AID 2283520).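 On AC50: differentiated HepaRG human liver cells in serum-free induction medium with 0.5% DMSO; PEG10 transcript by qRT-PCR normalised to ACTB GAPDH and POLR2A.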 An outline of the steps:
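PEG10 transcript measured by Fluidigm qRT-PCR, normalized to three housekeeping genes, in HepaRG cells treated 48 h (highest 100 uM, half-log steps, 0.5% DMSO vehicle). Cells plated 48 h before switching to serum-free induction medium.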

Read-out in experiment [6]: Nuclear factor NF-kappa-B p105 subunit (Homo sapiens) (UniProt P19838)
Description: LTEA_HepaRG_NFKB1: Life Technologies and Expression Analysis (LTEA) Assay for Nuclear Factor Kappa B Subunit 1 (NFKB1) using HepaRG (AID 2283521).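 Further: differentiated human HepaRG liver cells in serum-free induction medium.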 Put shortly:
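NFKB1 transcript was measured by TaqMan qRT-PCR on Fluidigm arrays, normalised to three housekeeping genes and fitted in both directions against 0.5% DMSO. HepaRG cells were dosed in duplicate for 48 h in serum-free induction medium, eight half-log steps from 100 uM.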

Read-out in experiment [7]: Protein phosphatase 2A (PPP2R4), PTPA (gene 5524)
Description: LTEA_HepaRG_PPP2R4: Life Technologies and Expression Analysis (LTEA) Assay for Protein phosphatase 2A (PPP2R4) using HepaRG (AID 2283522). An outline of the steps: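 Expression was quantified by Fluidigm qRT-PCR normalised to three housekeeping genes after 48 h treatment. Human HepaRG cells received an 8-point series from 100 µM downward by half-logs, in duplicate with 0.5% DMSO vehicle and 1 mM phenobarbital as induction control.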

Read-out in experiment [8]: solute carrier (SLC22A1), SLC22A1 (gene 6580)
Description: LTEA_HepaRG_SLC22A1: Life Technologies and Expression Analysis (LTEA) Assay for solute carrier (SLC22A1) using HepaRG (AID 2283524). Put shortly:
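Transcript induction or suppression of SLC22A1 in human HepaRG cultures is scored after 48 h chemical treatment, with DMSO (0.5%) as baseline for bidirectional fitting. Concentrations span eight half-log points topping at 100 uM.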

Read-out in experiment [9]: Pyruvate Dehydrogenase Kinase 4 (PDK4), PDK4 (gene 5166)
Description: LTEA_HepaRG_PDK4: Life Technologies and Expression Analysis (LTEA) Assay for Pyruvate Dehydrogenase Kinase 4 (PDK4) using HepaRG (AID 2283525). An outline of the steps: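 Eight-point, half-log concentration series (max 100 uM, 0.5% DMSO) applied to differentiated HepaRG cells for 48 h in duplicate. Endpoint: PDK4 mRNA induction or repression by qRT-PCR against DMSO baseline.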

Read-out in experiment [10]: NAD(P)H dehydrogenase [quinone] 1 (NQO1), NQO1 (gene 1728)
Description: LTEA_HepaRG_NQO1: Life Technologies and Expression Analysis (LTEA) Assay for NAD(P)H dehydrogenase [quinone] 1 (NQO1) using HepaRG (AID 2283526). Put shortly: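 NQO1 transcript induction or loss measured by TaqMan qRT-PCR, referenced to three housekeeping genes and fitted bidirectionally against 0.5% DMSO. HepaRG cultures exposed 48 h, duplicate, eight-point half-log series, top 100 uM.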

Read-out in experiment [11]: Nuclear factor erythroid 2-related factor 2 (Homo sapiens) (UniProt Q16236)
The experiment is described as follows: LTEA_HepaRG_NFE2L2: Life Technologies and Expression Analysis (LTEA) Assay for Nuclear factor erythroid 2-related factor 2 (NFE2L2) Transcription Factor using HepaRG (AID 2283527). An outline of the steps: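 Human liver HepaRG line treated in duplicate for 48 h with an eight-point series topping at 100 uM. Gene expression of NFE2L2 by qRT-PCR, bidirectionally fitted against the vehicle control.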

Read-out in experiment [12]: succinate dehydrogenase complex iron sulfur subunit B (SDHB), SDHB (gene 6390)
The experiment is described as follows: LTEA_HepaRG_SDHB: Life Technologies and Expression Analysis (LTEA) Assay for succinate dehydrogenase complex iron sulfur subunit B (SDHB) using HepaRG (AID 2283528). An outline of the steps:
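SDHB transcript level read by TaqMan qRT-PCR, housekeeping-normalised (ACTB, GAPDH, POLR2A), after 48 h chemical treatment of plated HepaRG cells; eight concentrations top 100 uM, half-log steps, 0.5% DMSO, duplicates; fitted both directions against DMSO.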

Read-out in experiment [13]: Signal transducer and activator of transcription 3 (Homo sapiens) (UniProt P40763)
Description: LTEA_HepaRG_STAT3: Life Technologies and Expression Analysis (LTEA) Assay for Signal transducer and activator of transcription (STAT3) using HepaRG (AID 2283529). An outline of the steps:
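In this transcriptional endpoint, HepaRG cultures receive test chemicals at up to 100 uM for 48 h, tested in duplicate. STAT3 mRNA is normalized to ACTB, GAPDH and POLR2A.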

Read-out in experiment [14]: solute carrier (SLCO1B1), SLCO1B1 (gene 10599)
The experiment is described as follows: LTEA_HepaRG_SLCO1B1: Life Technologies and Expression Analysis (LTEA) Assay for solute carrier (SLCO1B1) using HepaRG (AID 2283530). An outline of the steps:
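Gain or loss of SLCO1B1 mRNA is fitted against the 0.5% DMSO vehicle in human HepaRG liver cells treated 48 h at up to 100 uM in half-log steps. Expression comes from qRT-PCR normalized to endogenous controls.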

Read-out in experiment [15]: sulfotransferase 2A1 (SULT2A1), SULT2A1 (gene 6822)
The experiment is described as follows: LTEA_HepaRG_SULT2A1: Life Technologies and Expression Analysis (LTEA) Assay for sulfotransferase 2A1 (SULT2A1) using HepaRG (AID 2283531). An outline of the steps: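 Cells were plated and cultured 48 h, switched to serum-free induction medium, then dosed in duplicate for 48 h (8 concentrations, max 100 uM). RNA was isolated and SULT2A1 expression measured by qRT-PCR; gain or loss of signal fitted relative to DMSO.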

Read-out in experiment [16]: Transforming Growth Factor (TGFA), TGFA (gene 7039)
Description: LTEA_HepaRG_TGFA: Life Technologies and Expression Analysis (LTEA) Assay for Transforming Growth Factor (TGFA) using HepaRG (AID 2283532). An outline of the steps:
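Gene expression of TGFA was quantified by qRT-PCR after human HepaRG cells were treated for 48 h with test chemicals (eight concentrations, highest 100 uM, 0.5% DMSO). Activity in either direction was fitted relative to DMSO.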

Read-out in experiment [17]: matrix metalloproteinase-10 (MMP10), MMP10 (gene 4319)
Description: LTEA_HepaRG_MMP10: Life Technologies and Expression Analysis (LTEA) Assay for matrix metalloproteinase-10 (MMP10) using HepaRG (AID 2283517). Put shortly:
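In differentiated HepaRG cultures kept in 0.5% DMSO, test chemicals act for 48 h over an eight-point range with a top dose of 100 uM. Expression is then quantified by TaqMan RT-PCR against ACTB, GAPDH and POLR2A.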

Read-out in experiment [18]: Phosphatase and tensin (PTEN), PTEN (gene 5728)
The experiment is described as follows: LTEA_HepaRG_PTEN: Life Technologies and Expression Analysis (LTEA) Assay for Phosphatase and tensin (PTEN) using HepaRG (AID 2283523). An outline of the steps:
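Expression of PTEN is quantified in the human liver line HepaRG following two days of dosing (top concentration 100 uM, half-log dilutions, 0.5% DMSO). Values derive from bidirectional curve fitting relative to DMSO controls.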

Read-out in experiment [19]: Lipoprotein lipase (LPL), LPL (gene 4023)
Description: LTEA_HepaRG_LPL: Life Technologies and Expression Analysis (LTEA) Assay for Lipoprotein lipase (LPL) using HepaRG (AID 2283515). Put shortly:
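Concentration-response testing used half-log steps from 100 uM in 0.5% DMSO on human HepaRG cells, 48 h, duplicate wells. Phenobarbital 1 mM served as induction control; LPL mRNA was normalized to ACTB, GAPDH, POLR2A.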

Activity calls are given as the source filed them. How the source made its calls: active means hit-call score of the fitted dose curve at least 0.9, where 1 is the maximum; inactive means score below 0.9.

Sequence of Nuclear factor erythroid 2-related factor 2 (Homo sapiens) (Q16236 whole entry, looked up): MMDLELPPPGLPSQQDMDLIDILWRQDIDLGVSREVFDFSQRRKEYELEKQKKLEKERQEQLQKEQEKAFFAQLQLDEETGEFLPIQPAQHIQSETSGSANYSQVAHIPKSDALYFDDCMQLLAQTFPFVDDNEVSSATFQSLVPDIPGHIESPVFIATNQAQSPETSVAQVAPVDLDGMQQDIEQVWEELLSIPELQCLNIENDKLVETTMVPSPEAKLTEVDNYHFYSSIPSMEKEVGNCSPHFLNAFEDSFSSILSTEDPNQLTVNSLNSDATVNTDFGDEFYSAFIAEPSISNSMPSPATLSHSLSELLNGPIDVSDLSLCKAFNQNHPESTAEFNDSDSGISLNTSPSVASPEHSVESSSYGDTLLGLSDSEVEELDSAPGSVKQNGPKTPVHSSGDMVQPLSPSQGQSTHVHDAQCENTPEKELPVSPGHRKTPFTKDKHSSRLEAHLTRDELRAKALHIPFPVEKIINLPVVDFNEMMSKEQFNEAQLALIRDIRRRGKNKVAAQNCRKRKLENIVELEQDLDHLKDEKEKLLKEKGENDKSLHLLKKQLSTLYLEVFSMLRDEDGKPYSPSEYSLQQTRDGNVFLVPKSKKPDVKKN
Sequence of Nuclear factor NF-kappa-B p105 subunit (Homo sapiens) (P19838 whole entry, looked up): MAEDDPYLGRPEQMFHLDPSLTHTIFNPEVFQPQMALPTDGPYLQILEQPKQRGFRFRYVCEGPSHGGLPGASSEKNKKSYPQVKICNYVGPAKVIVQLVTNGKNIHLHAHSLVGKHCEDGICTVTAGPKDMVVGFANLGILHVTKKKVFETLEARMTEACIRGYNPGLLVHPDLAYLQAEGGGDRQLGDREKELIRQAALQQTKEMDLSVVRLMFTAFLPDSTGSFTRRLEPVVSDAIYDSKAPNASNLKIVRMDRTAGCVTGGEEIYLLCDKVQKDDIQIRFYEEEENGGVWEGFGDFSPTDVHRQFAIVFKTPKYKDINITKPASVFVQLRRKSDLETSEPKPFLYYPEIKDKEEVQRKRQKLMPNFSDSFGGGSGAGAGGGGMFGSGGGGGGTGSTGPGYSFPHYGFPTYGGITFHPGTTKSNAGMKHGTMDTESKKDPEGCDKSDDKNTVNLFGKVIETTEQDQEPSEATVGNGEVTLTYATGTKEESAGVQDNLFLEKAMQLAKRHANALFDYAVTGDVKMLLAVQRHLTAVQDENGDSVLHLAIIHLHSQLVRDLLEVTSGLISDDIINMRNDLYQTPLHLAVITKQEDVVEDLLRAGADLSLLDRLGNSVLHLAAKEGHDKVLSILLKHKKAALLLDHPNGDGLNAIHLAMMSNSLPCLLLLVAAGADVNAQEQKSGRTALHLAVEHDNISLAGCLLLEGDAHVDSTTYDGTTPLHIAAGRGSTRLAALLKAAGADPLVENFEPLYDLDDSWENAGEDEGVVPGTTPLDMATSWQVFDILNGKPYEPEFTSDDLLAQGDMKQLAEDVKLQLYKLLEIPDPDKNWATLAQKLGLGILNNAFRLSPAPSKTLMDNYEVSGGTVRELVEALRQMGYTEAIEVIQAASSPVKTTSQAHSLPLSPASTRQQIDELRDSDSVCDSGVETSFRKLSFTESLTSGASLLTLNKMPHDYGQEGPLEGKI
Sequence of Signal transducer and activator of transcription 3 (Homo sapiens) (P40763 whole entry, looked up): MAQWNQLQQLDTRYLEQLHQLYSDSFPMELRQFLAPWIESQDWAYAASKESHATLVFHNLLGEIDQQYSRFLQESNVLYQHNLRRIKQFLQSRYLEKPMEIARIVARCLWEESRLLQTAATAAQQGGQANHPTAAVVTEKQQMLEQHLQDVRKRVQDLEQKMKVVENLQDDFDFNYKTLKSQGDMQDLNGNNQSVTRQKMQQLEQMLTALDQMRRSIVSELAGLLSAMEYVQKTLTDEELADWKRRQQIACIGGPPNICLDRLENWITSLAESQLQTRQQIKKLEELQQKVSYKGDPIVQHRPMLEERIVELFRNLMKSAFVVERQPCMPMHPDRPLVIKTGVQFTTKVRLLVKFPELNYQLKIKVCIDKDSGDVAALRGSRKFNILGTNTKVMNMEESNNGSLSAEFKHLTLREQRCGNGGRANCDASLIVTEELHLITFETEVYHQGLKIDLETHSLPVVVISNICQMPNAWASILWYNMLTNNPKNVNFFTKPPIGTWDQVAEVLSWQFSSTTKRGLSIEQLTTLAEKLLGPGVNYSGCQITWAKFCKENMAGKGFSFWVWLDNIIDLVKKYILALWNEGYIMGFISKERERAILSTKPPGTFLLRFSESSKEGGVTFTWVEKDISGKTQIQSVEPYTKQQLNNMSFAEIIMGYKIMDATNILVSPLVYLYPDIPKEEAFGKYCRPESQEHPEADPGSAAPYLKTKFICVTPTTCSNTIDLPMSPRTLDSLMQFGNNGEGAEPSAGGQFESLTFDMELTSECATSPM

On to `N#CC(Br)(Br)C(N)=O`, for which the outcome in experiment [1] was “inactive”; in experiment [2] it was “inactive”; in experiment [3], “inactive”; in the experiment with MYC, MYC (gene 4609), “inactive”; in experiment [4], “inactive”; in experiment [5] it was “inactive”. For the same compound, the outcome in experiment [6], in [7], in experiment [8], in [9], in experiment [10] and in [11] was inactive. In addition, the result in experiment [12], in experiment [13], in experiment [14], in experiment [15] and in [16] was inactive.

Take `CS(=O)(=O)NC(=O)c1cc(Oc2ccc(C(F)(F)F)cc2Cl)ccc1[N+](=O)[O-]`: the outcome in experiment [1] is “inactive”; in experiment [2] it was “inactive”; in experiment [3] it was “inactive”; in [17], “inactive”; with MYC, MYC (gene 4609) it was “inactive”; in [4], “inactive”. Moreover, the call in experiment [7], in [10], in experiment [11], in [12], in [13] and in [15] was inactive. Moreover, in experiment [16], the call was inactive. The AC50 in experiment [5] was 31 µM (active); in experiment [9] it was 16 µM (active).

For the compound `CNC(=O)Oc1cccc2c1OC(C)(C)C2`, the outcome in experiment [1] was “inactive”; in experiment [2], “inactive”; in [3] it was “inactive”; in [17], “inactive”; with MYC, MYC (gene 4609) it was “inactive”; in [4], “inactive”. The result in [5], in [7], in [18], in [8], in experiment [10] and in experiment [11] was inactive. Also, the call in [12], in experiment [13], in experiment [15] and in experiment [16] was inactive. In [9], the AC50 is 4.56 µM (active).

On to `CN(C)[C@@H]1C(=O)C(C(N)=O)=C(O)[C@@]2(O)C(=O)C3=C(O)c4c(O)cccc4[C@@](C)(O)[C@H]3C[C@@H]12`, for which the outcome is “inactive” in [2]; “inactive” in experiment [19]; “inactive” in experiment [3]; “inactive” in [17]; “inactive” with MYC, MYC (gene 4609); “inactive” in [4]. The compound was classed as inactive in experiment [5], in experiment [6], in [7], in [18], in [9] and in [10]. Moreover, the call in experiment [11], in experiment [12], in experiment [13], in experiment [14], in [15] and in [16] was inactive.

Turning to `Cc1ccc(N)c(N)c1`, the outcome is “inactive” in experiment [1]; “inactive” in experiment [2]; “inactive” in experiment [3]; “inactive” in the experiment with MYC, MYC (gene 4609); “inactive” in experiment [4]; “inactive” in [5]. Moreover, the compound was called inactive in experiment [6], in experiment [7], in experiment [8], in experiment [9], in experiment [10] and in [11]. Moreover, the call in experiment [12], in experiment [13], in experiment [15] and in [16] was inactive.
